VDR inh – inhibitors of human vitamin D receptor | VDR-SRC2-3 peptide fluorescence polarization, 2 h | Potency, µM, for the others: max response, negative = inhibition, usual class: inhibitors | 400,000 tested, 0.93% active | AID 504847; also: potency is read from the fitted curve at half-maximal effect
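Compounds are added to VDR with labelled SRC2-3 coactivator peptide and held 2 h at room temperature. Inhibition of the VDR–peptide interaction is then read as a change in fluorescence polarization.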
PLK1 PBD inh – inhibitors of human PLK1 polo-box domain binding | P53350 | Plk1 PBD binding of FITC phosphopeptide, fluorescence polarization | Potency, µM, for inactives: max response, negative = inhibition, actives largely listed as inhibitors | 360,000 tested, 2.8% active; also: potency is read from the fitted curve at half-maximal effect; series mostly up to about 57 µM; nearly all actives have a fitted effect of over 65% in size
Target sequence (P53350 whole entry, looked up, the tested form may be a part): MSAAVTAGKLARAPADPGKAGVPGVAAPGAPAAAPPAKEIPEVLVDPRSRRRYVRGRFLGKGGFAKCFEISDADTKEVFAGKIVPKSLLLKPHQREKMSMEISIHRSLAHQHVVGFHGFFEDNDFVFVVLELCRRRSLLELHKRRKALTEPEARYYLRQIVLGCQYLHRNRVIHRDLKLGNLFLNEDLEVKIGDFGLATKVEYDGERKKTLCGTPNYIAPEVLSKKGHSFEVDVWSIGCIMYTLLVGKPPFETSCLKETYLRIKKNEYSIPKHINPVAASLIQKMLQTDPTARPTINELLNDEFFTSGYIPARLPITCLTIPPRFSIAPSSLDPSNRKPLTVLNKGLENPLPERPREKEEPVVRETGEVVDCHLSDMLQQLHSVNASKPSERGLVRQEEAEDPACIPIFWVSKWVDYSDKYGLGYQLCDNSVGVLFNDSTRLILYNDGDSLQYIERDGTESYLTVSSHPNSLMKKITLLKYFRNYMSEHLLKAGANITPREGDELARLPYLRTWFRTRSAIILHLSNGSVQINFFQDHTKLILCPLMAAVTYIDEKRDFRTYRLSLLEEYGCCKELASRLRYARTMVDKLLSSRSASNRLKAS
G9a block – G9a (human) methyltransferase inhibition | G9a H3K9 monomethylation, AlphaScreen, 2 h | Potency, µM (top dose mostly 102 µM), for inactives: at the top dose activity, negative = inhibition, most hits filed as inhibitors | 350,000 tested, 8.8% active | AID 504332; also: potency is read from the fitted curve at half-maximal effect; nearly all actives have a fitted effect of over 75% in size
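Step 1: enzyme (final 20 nM) with compound, 15 min RT. Step 2: substrate peptide 500 nM and SAM 20 uM, 2 h RT. Step 3: anti-H3K9me1 antibody and AlphaScreen beads, 10 min, then plate read.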
Sfp PPTase inh – inhibitors of Bacillus subtilis Sfp phosphopantetheinyl transferase. AID 1490. Potency, µM, without a hit: largest response in the series, negative = inhibition, most hits filed as inhibitors. Q9F4F7. Biochemical Sfp PPTase activity, qHTS. 310,000 tested, 3.5% active;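 also: the enzyme is Sfp with the accession as filed and its product quenches rhodamine fluorescence; potency is read from the fitted curve at half-maximal effect; 0% = enzyme reaction without inhibitor and -100% = no enzyme wells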
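Reaction rates are the 30-min fluorescence difference (ex 525, em 598 nm) in wells containing 15 nM Sfp, 5 uM rhodamine-CoA and 12.5 uM BHQ-2-YbbR at pH 7.6 with 10 mM MgCl2.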
Mm-Cpn inhibitor – M. maripaludis TRiC chaperonin inhibition. 330,000 tested, 0.031% active. purified Mm-Cpn ATPase, ADP Transcreener TR-FRET. Potency, µM (titrated, usually from 76.9 µM), inactives show top-dose activity, negative = inhibition, most hits filed as inhibitors; also: potency is read from the fitted curve at half-maximal effect; nearly all actives have a fitted effect of over 80% in size
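Measured: ADP formation by purified Mm-CPN. Conditions: 25 nM protein, 10 uM ATP, Tris pH 7.4 with Mg2+, K+ and DTT, 37°C for 30 min. Detection: Transcreener HTRF after 30 min at room temperature.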
CCT chaperon mod – cytosolic chaperonin activity modulation | purified chaperonin ATPase assay, HTRF ADP detection, 30 min | activity change, % (concentration not given with the values), hits read low | 360,000 tested, 0.3% active | AID 651819; in the data active = activity change below about -30%
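TRiC (40 or 20 nM final, by batch activity) in 30 mM Tris pH 7.4, 100 mM KCl, 5 mM MgCl2, 1 mM DTT was treated with compound at 76 uM single dose, then 10 uM ATP, 30 min at 37 °C. ADP was read by HTRF Transcreener.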
The depositor's hits bear a star; [ ] = another dose, or the depositor's remark. Sampled rows, rich in hits. Any-hit rate of the full collection: about 10%. Unless noted, calls follow the shape of the dose curve; as a rule, active = well fitted curve in the direction sought with a large enough effect; inconclusive = small, poorly fitted or top-dose-only effect, or another doubt; inactive = no such curve, though single readings can be large; an effect the other way counts as inactive or inconclusive. Unless noted, % is scaled to controls: 0 for no effect and ±100 for the full control effect.

How did S=c1[nH]nc(-c2ccc(Cl)cc2)n1-c1ccc(Cl)cc1 do in these assays?
VDR inh: -12.9%; PLK1 PBD inh: inconclusive; G9a block: 8.91µM*; Sfp PPTase inh: 22.5%; Mm-Cpn inhibitor: -4.4%; CCT chaperon mod: 1.0

What do the screens show for `c1cncc(Nc2nc(-c3ccncc3)cs2)c1`?
VDR inh: 10.2%; PLK1 PBD inh: -1.2%; G9a block: 6.7%[59 µM]; Sfp PPTase inh: 11.4%; Mm-Cpn inhibitor: 0.8%; CCT chaperon mod: -1.2

Results for Cc1ccccc1NC(=O)c1ccccc1O ?
VDR inh: 7.7%; PLK1 PBD inh: -11.6%; G9a block: -37.8%[59 µM]; Sfp PPTase inh: 19.4%; Mm-Cpn inhibitor: 0.6%; CCT chaperon mod: -0.2

Results for CCN(CC)C(=O)c1csc(Nc2ccc(C)cc2)n1 ?
VDR inh: -4.1%; PLK1 PBD inh: -8.7%; G9a block: 12.6µM*; Sfp PPTase inh: 20µM*; Mm-Cpn inhibitor: 0.4%; CCT chaperon mod: -0.6

Results for COc1ccc(N2C(=O)CC(NC3CCCCNC3=O)C2=O)cc1 (configuration not stated) ?
VDR inh: -12.9%; PLK1 PBD inh: -7.5%; G9a block: 11.2µM*; Sfp PPTase inh: 3.8%; Mm-Cpn inhibitor: 0.7%; CCT chaperon mod: 0.0

How did CC(=O)Nc1sc2c(c1C(c1ccccn1)N1CCCC1)CCCC2 (configuration not stated) do in these assays?
VDR inh: -16.7%; PLK1 PBD inh: -18.8%; G9a block: -40.8%; Sfp PPTase inh: 44.7µM*; Mm-Cpn inhibitor: -1.0%; CCT chaperon mod: 1.8

How did Cc1cccc(CNC(=O)c2cc3cc(S(=O)(=O)N4CCCCC4)ccc3n2C)c1 do in these assays?
VDR inh: 8.7%; G9a block: 14.1%[59 µM]

Results for CCOc1ccc(CNC(=O)c2ccc(Sc3ccc(C)cc3)c(N)c2)cc1OC ?
VDR inh: -3.3%; G9a block: -0.9%[59 µM]

How did c1ccc(-c2ccccc2OCCCCN2CCCCCC2)cc1 do in these assays?
VDR inh: -17.3%; PLK1 PBD inh: -2.2%; G9a block: 7.94µM*; Sfp PPTase inh: -7.3%; Mm-Cpn inhibitor: -1.4%; CCT chaperon mod: -0.6

What do the screens show for `CCN(CC)CCNC(=O)c1ccc2c(=O)n(C3CCCC3)c(=S)[nH]c2c1`?
VDR inh: 0.5%; PLK1 PBD inh: -8.7%; G9a block: 20µM*; Sfp PPTase inh: -15.5%; Mm-Cpn inhibitor: -0.4%; CCT chaperon mod: 0.9

How did CC(=O)O[C@H]1C2=C(C(=O)[C@H]3O[C@@H]31)[C@@H]1[C@@H]3[C@@H](C)OC=C4[C@H](O)[C@H]5O[C@@H]5C(=O)[C@]43C2O[C@H]1C do in these assays?
Sfp PPTase inh: 22.0%

What do the screens show for `CCCNC(=O)Cn1cnc2sc(C(=O)NCCN(CC)CC)c(C)c2c1=O`?
VDR inh: 3.3%; PLK1 PBD inh: -3.7%; G9a block: 79.4µM*; Sfp PPTase inh: 15.1%; Mm-Cpn inhibitor: -2.0%; CCT chaperon mod: -2.3

What do the screens show for `Cc1cc(-n2ccnc2)n2c(nc3ccccc32)c1C#N`?
VDR inh: -8.6%; PLK1 PBD inh: 0.7%; G9a block: 20.7%; Sfp PPTase inh: 23.7%; Mm-Cpn inhibitor: 2.8%; CCT chaperon mod: -1.1

Results for CCn1nc(NS(=O)(=O)c2ccc(NC(C)=O)cc2)c2cc3ccccc3nc21 ?
VDR inh: inconclusive; PLK1 PBD inh: 23.8µM*; G9a block: 2.5%; Sfp PPTase inh: 23.4%; Mm-Cpn inhibitor: -3.9%; CCT chaperon mod: -2.2

How did O=C(N/C=N/O)C1=NOC(CNc2ncc(C(F)(F)F)cc2Cl)C1 (configuration not stated) do in these assays?
VDR inh: -6.1%; PLK1 PBD inh: 1.9%; G9a block: 44.7µM*; Sfp PPTase inh: 9.1%; Mm-Cpn inhibitor: -1.4%; CCT chaperon mod: -0.5

Results for Cc1[nH]n(-c2ccccc2)c(=O)c1/C=N/NC(=O)c1ccc(O)cc1O ?
VDR inh: -8.8%; PLK1 PBD inh: -14.5%; G9a block: inconclusive; Sfp PPTase inh: 6.6%; Mm-Cpn inhibitor: -0.9%; CCT chaperon mod: 3.0

How did Cc1nn2c(C(F)(F)F)cc(-c3ccc(OC(C)C)cc3)nc2c1C#N do in these assays?
VDR inh: -10.7%; G9a block: 2.2%[59 µM]
